Drawing on PubChem BioAssay (NCI), this text covers growth inhibition for six compounds.

Compounds without any hit were thinned out: in the full panel of roughly 79,000, 15% have a hit. Unmarked numbers belong to inactive results. Activity calls are given as the source filed them. No stated cut-off is given here; in the data, active means growth inhibition above about 70%; inactive means the rest.

The nature of assay [1]: NCI Yeast Anticancer Drug Screen. Data for the rad50 strain (AID 155).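 Further: 0% = growth of vehicle-only cultures of the same strain.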 Particulars: S. cerevisiae rad50 strain growth inhibition, stronger effect = higher value. The procedure, abridged:
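Readout: growth inhibition relative to vehicle-treated cultures. Compound exposure was carried out in a genetically defined yeast strain deficient in DNA damage repair.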

The nature of assay [2]: NCI Yeast Anticancer Drug Screen. Data for the mec2-1 strain (AID 157). To be noted: S. cerevisiae mec2-1 strain, stronger effect = higher value. Summed up: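 Strain: mec2-1 (DNA repair/cell cycle alteration). Compound exposure, then growth measured; inhibition expressed relative to vehicle.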
Assay [3] is described as follows: NCI Yeast Anticancer Drug Screen. Data for the sgs1 mgt1 strain (AID 161).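 Further: 0% = growth of cultures given vehicle only.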 Particulars: S. cerevisiae sgs1 mgt1 strain, stronger effect = higher value. The procedure, abridged:
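Mutant yeast exposed to compound; growth scored against vehicle-only wells.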

Assay [4] is described as follows: NCI Yeast Anticancer Drug Screen. Data for the cln2 rad14 strain (AID 165).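 Further: 0% = growth equal to vehicle treated cultures.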 To be noted: S. cerevisiae cln2 rad14 strain, stronger effect = higher value. The procedure, abridged:
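Compounds are applied to the cln2 rad14 yeast strain, and growth is then compared with that of vehicle-treated cultures to give inhibition.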

A short description of assay [5]: NCI Yeast Anticancer Drug Screen. Data for the bub3 strain (AID 167). Particulars: S. cerevisiae bub3 mutant strain, stronger effect = higher value. Summed up:
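Readout: yeast growth inhibition, expressed relative to vehicle-only wells. The test organism is a mutant strain from a panel with lesions in DNA repair or checkpoint genes.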

Assay [6] in a line: NCI Yeast Anticancer Drug Screen. Data for the mlh1 rad18 strain (AID 175). To be noted: S. cerevisiae mlh1 rad18 strain growth inhibition, stronger effect = higher value. Summed up: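 Read-out is yeast growth inhibition, calculated against vehicle-only controls. The compound was applied to a strain engineered with DNA damage repair alterations.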
Setting [7] is: at 5.0 µM (retest, dose inferred, filed as 0.5).
Setting [8] is: at 50.0 µM (retest, dose inferred, filed as 5.0).

With `O=C(O)/C=C1\c2ccccc2CCC1c1ccc2ccccc2c1` (stereo not drawn), the growth inhibition in assay [1] (setting [7]) is 64%; in assay [1] (setting [8]), 93% (active); in assay [1] (at 50.0 µM) it was 99.7% (active); in assay [2] (setting [7]), 27%; in assay [2] (setting [8]) it was 85% (active); in assay [2] (at 50.0 µM), 99.7% (active). Besides, the growth inhibition in assay [3] (setting [7]) is 43%; in assay [3] (setting [8]), 91% (active); in assay [3] (at 50.0 µM), 99.8% (active); in assay [4] (setting [7]) it was 41%; in assay [4] (setting [8]), 82% (active); in assay [4] (at 50.0 µM) it was 99.3% (active). For the same compound, the growth inhibition in assay [5] (setting [7]) was 47%; in assay [5] (setting [8]), 85% (active); in assay [5] (at 50.0 µM), 99.8% (active); in assay [6] (setting [7]) it was 54%; in assay [6] (setting [8]) it was 93% (active); in assay [6] (at 50.0 µM), 99.5% (active).

For the compound `O=C(N/N=C/c1ccccc1[O-])c1ccccc1O.O=C(N/N=C/c1ccccc1[O-])c1ccccc1O.[Mn+2]`, the growth inhibition was 48% in assay [1] (setting [7]); 99% (active) in assay [1] (setting [8]); 99.2% (active) in assay [1] (at 50.0 µM); 39% in assay [2] (setting [7]); 98% (active) in assay [2] (setting [8]); 99.8% (active) in assay [2] (at 50.0 µM). Also, the growth inhibition is 63% in assay [3] (setting [7]); 100% (active) in assay [3] (setting [8]); 97.7% (active) in assay [3] (at 50.0 µM); 28% in assay [4] (setting [7]); 99% (active) in assay [4] (setting [8]); 99% (active) in assay [4] (at 50.0 µM). The growth inhibition is 48% in assay [5] (setting [7]); 99% (active) in assay [5] (setting [8]); 99.6% (active) in assay [5] (at 50.0 µM); 40% in assay [6] (setting [7]); 99% (active) in assay [6] (setting [8]); 97.8% (active) in assay [6] (at 50.0 µM).

Regarding `CSc1nc2ccccc2s1`, the growth inhibition in assay [1] (setting [7]) is -5%; in assay [1] (setting [8]), 8%; in assay [1] (at 50.0 µM), 24.1%; in assay [2] (setting [7]) it was -2%; in assay [2] (setting [8]), 3%; in assay [2] (at 50.0 µM), 23.3%. For the same compound, the growth inhibition in assay [3] (setting [7]) was -1%; in assay [3] (setting [8]), 4%; in assay [3] (at 50.0 µM), -19.4%; in assay [4] (setting [7]), 4%; in assay [4] (setting [8]), 0%; in assay [4] (at 50.0 µM), 43.9%. For the same compound, the growth inhibition was -3% in assay [5] (setting [7]); -1% in assay [5] (setting [8]); -8.3% in assay [5] (at 50.0 µM); -3% in assay [6] (setting [7]); 5% in assay [6] (setting [8]); 4.2% in assay [6] (at 50.0 µM).

As to `O=Cc1ccc2cc(Cl)ccc2n1`, the growth inhibition in assay [1] (setting [7]) is -156%; in assay [1] (setting [8]), -135%; in assay [1] (at 50.0 µM) it was -14.9%; in assay [2] (setting [7]) it was -48%; in assay [2] (setting [8]) it was -55%; in assay [2] (at 50.0 µM) it was 18.4%. The growth inhibition in assay [3] (setting [7]) is -63%; in assay [3] (setting [8]), -63%; in assay [3] (at 50.0 µM), 10%; in assay [4] (setting [7]), -50%; in assay [4] (setting [8]), -67%; in assay [4] (at 50.0 µM), 46.6%. Moreover, the growth inhibition was -71% in assay [5] (setting [7]); -83% in assay [5] (setting [8]); -14.4% in assay [5] (at 50.0 µM); -138% in assay [6] (setting [7]); -111% in assay [6] (setting [8]); 2.55% in assay [6] (at 50.0 µM).

As for `O=[N+]([O-])C1C2C=CC(C2)[C@H]1c1ccc(Cl)cc1Cl` (stereo partly drawn), the growth inhibition in assay [1] (setting [7]) was 28%; in assay [1] (setting [8]), 70% (active); in assay [1] (at 50.0 µM), 89.5% (active); in assay [2] (setting [7]), 29%; in assay [2] (setting [8]) it was 85% (active); in assay [2] (at 50.0 µM) it was 93.2% (active). The growth inhibition is 33% in assay [3] (setting [7]); 96% (active) in assay [3] (setting [8]); 92.2% (active) in assay [3] (at 50.0 µM); 15% in assay [4] (setting [7]); 73% (active) in assay [4] (setting [8]); 89% (active) in assay [4] (at 50.0 µM). For the same compound, the growth inhibition in assay [5] (setting [7]) was 52%; in assay [5] (setting [8]), 93% (active); in assay [5] (at 50.0 µM), 91.6% (active); in assay [6] (setting [7]) it was 37%; in assay [6] (setting [8]), 89% (active); in assay [6] (at 50.0 µM), 89.2% (active).

Turning to `COc1ccc2c(c1)C(=O)/C(=C/c1ccc([N+](=O)[O-])o1)CO2`, the growth inhibition is 15% in assay [1] (setting [7]); 99% (active) in assay [1] (setting [8]); 97.2% (active) in assay [1] (at 50.0 µM); 10% in assay [2] (setting [7]); 100% (active) in assay [2] (setting [8]); 38.2% in assay [2] (at 50.0 µM). The growth inhibition in assay [3] (setting [7]) was 33%; in assay [3] (setting [8]), 100% (active); in assay [3] (at 50.0 µM) it was 98.1% (active); in assay [4] (setting [7]) it was 15%; in assay [4] (setting [8]), 99% (active); in assay [4] (at 50.0 µM), 57.1%. Also, the growth inhibition was 15% in assay [5] (setting [7]); 99% (active) in assay [5] (setting [8]); 89.8% (active) in assay [5] (at 50.0 µM); 78% (active) in assay [6] (setting [7]); 99% (active) in assay [6] (setting [8]); 98.2% (active) in assay [6] (at 50.0 µM).
